From PubChem
Rows were chosen to be rich in hits. Some 3.9% of all compounds tested hit in one or more screens of this group.
S2 tox = viability counter-screen for ATXN expression inhibitors. actives 0.49% (n = 400,000). AID 651635. S2 cells (HEK-293 line with an ATXN2-luciferase reporter) viability, CellTiter-Fluor protease fluorescence, 24 h. Potency, µM (titrated, usually from 56.7 µM), actives largely listed as cytotoxic; further: nearly all actives have a fitted effect of over 40% in size
ATXN2 expr inh = ATXN2 expression inhibition | HEK-293 ATXN2-luciferase reporter, luminescence, 24 h | Potency, µM (top dose mostly 57 µM), for inactives: at the top dose activity change, negative = inhibition, actives largely listed as inhibitors | actives 0.72% (n = 360,000); further: on the % scale 0 is the no-effect control and ±100 the full control effect; nearly all actives have a fitted effect of over 55% in size
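qHTS (up to 57 uM final) was run with 24 h compound exposure of reporter cells at 37 °C. Each well was multiplexed: SteadyGlo luminescence measured ATXN2-luciferase expression after a fluorogenic Gly-Phe-AFC viability readout (25 uM final).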
HepG2 tox = kills HepG2 cells in TGF-b inhibitor counter-screen; HepG2 CAGA-GFP viability, ATP luminescence, 18 h; Potency, µM (series often up to 46.1 µM), for the others: at the top dose activity change, negative = cytotoxicity, usual class: cytotoxic; actives 0.76% (n = 410,000); AID 588856
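HepG2 CAGA-GFP cells (1000/well, DMEM with 1% FBS) received compound, then TGF-beta at 500 pg/mL final, and were incubated 18 hours at 37 degrees C. Viability was read by CellTiter-Glo luminescence. Media-only wells were set as complete cell-killing and DMSO as no toxicity.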
TGFb SMAD3 inh = TGF-b pathway inhibition | HepG2 CAGA-GFP TGF-b/SMAD3 reporter, GFP fluorescence, 18 h; TGF-beta stimulated, 500 pg/mL final | Potency, µM (series often up to 46.1 µM), for the others: top-dose activity, negative = inhibition, most hits filed as inhibitors | actives 1.2% (n = 410,000); further: on the % scale 0 is the no-effect control and ±100 the full control effect; nearly all actives have a fitted effect of over 65% in size
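Using HEPG2 CAGA-GFP reporter cells at 1000 cells/well, we pinned test compounds, stimulated with recombinant TGF-beta (500 pg/mL final) and measured total well GFP after 18 h.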
HT1080-NT tox = kills 2HG-producing HT-1080-NT fibrosarcoma cells; AID 686970; actives 1.6% (n = 360,000); HT-1080-NT fibrosarcoma viability, CellTiter-Glo ATP luminescence, 48 h; Potency, µM (titrated, usually from 46.1 µM), for inactives: at the highest dose activity, negative = less viability, most hits filed as cytotoxic;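 further: NT is the 2HG producing partner of a matched IDH1 knockdown line; 0% = DMSO-treated cells and -100% = media-only wells without cells; nearly all actives have a fitted effect of over 55% in size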
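Read-out is CellTiter-Glo luminescence after 10 minutes at room temperature, following 48 hours' compound treatment of HT-1080-NT cells (750 cells/well, RPMI, 5% FBS, 37 degrees C).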
HT1080 IDH1KD tx = HT-1080 IDH1 knockdown cell toxicity (counter line); Potency, µM (top dose mostly 46.1 µM), without a hit: at the top dose activity, negative = toxicity, most hits filed as cytotoxic; HT-1080 IDH1 knockdown viability, ATP luminescence, 48 h; actives 2% (n = 360,000);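 further: 0% = DMSO wells and -100% = cell-free medium wells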
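In this qHTS, HT-1080 cells depleted of IDH1 are exposed for 48 h at 37 °C to compound titrations. Toxicity is scored from CellTiter-Glo luminescence, with DMSO as full viability and medium alone as none.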
* hit, by the source's call. The call rests on the fitted dose curve; in most records, active means well fitted curve in the direction sought with a large enough effect; inconclusive means small, poorly fitted or top-dose-only effect, or another doubt; inactive means no such curve, though single readings can be large; an effect the other way counts as inactive or inconclusive. Potency means the concentration at half of the fitted maximal effect.

What do the screens show for `CC(=O)N1CCN(c2ccc(NC(=O)c3ccc(Br)o3)cc2Cl)CC1`?
S2 tox: inactive; HepG2 tox: -22%; TGFb SMAD3 inh: -11%; HT1080-NT tox: 4%; HT1080 IDH1KD tx: -1%

Results for O=C(CN(c1cccc(C(F)(F)F)c1)S(=O)(=O)c1ccc(Cl)c([N+](=O)[O-])c1)NCc1ccccc1 ?
S2 tox: inactive; ATXN2 expr inh: -1%; HepG2 tox: -13%; TGFb SMAD3 inh: -2%; HT1080-NT tox: -1%; HT1080 IDH1KD tx: -2%

How did Cc1cccc2sc(N(Cc3cccnc3)C(=O)Cc3ccccc3)nc12 do in these assays?
HepG2 tox: -21%; TGFb SMAD3 inh: 13µM*

Results for COc1cccc(C2=NN(S(C)(=O)=O)C(c3cn(-c4ccccc4)nc3-c3cccs3)C2)c1 (stereo not given) ?
S2 tox: inactive; ATXN2 expr inh: 16%; HepG2 tox: 4%; TGFb SMAD3 inh: -10%

Results for Cc1cc(C)nc(Nc2nc(C(N)Cc3ccc(F)cc3)cs2)n1 (stereo not given) ?
S2 tox: inconclusive; ATXN2 expr inh: -24%; HepG2 tox: 13µM*; TGFb SMAD3 inh: inconclusive; HT1080-NT tox: inconclusive; HT1080 IDH1KD tx: 13µM*

What do the screens show for `CCCCn1c(/C=N/Nc2nc3ccccc3[nH]2)nc2ccccc21`?
S2 tox: inconclusive; ATXN2 expr inh: inconclusive; HepG2 tox: -42%; TGFb SMAD3 inh: 11µM*; HT1080-NT tox: inconclusive; HT1080 IDH1KD tx: 15µM*

What do the screens show for `COC(=O)C1=C(C)N(CC2CC2)C(=NCc2cccc(Cl)c2)N[C@H]1c1ccccc1`?
S2 tox: inactive; ATXN2 expr inh: -6%; HepG2 tox: -34%; TGFb SMAD3 inh: inconclusive; HT1080-NT tox: -8%; HT1080 IDH1KD tx: -26%

What do the screens show for `COc1ccc(/C=C2\N=C(c3ccccc3Cl)NC2=O)cc1`?
S2 tox: inactive; HepG2 tox: -25%; TGFb SMAD3 inh: -20%; HT1080-NT tox: -23%; HT1080 IDH1KD tx: 15µM*

What do the screens show for `COc1ccc(CNS(=O)(=O)CCNCCc2ccccc2)cc1`?
S2 tox: inactive; ATXN2 expr inh: 13%; HepG2 tox: -15%; TGFb SMAD3 inh: -14%; HT1080-NT tox: 9%; HT1080 IDH1KD tx: 10%

Results for COc1ccc(C2c3c(n(C)c4ccccc34)C(=O)N2CC(=O)Nc2cc(Cl)ccc2C)cc1 (stereo not given) ?
HepG2 tox: -17%; TGFb SMAD3 inh: 0%

Results for CC1(C)CC2(C)OC2C2(C1)N=NC(=Nc1ccccc1)O2 (stereo not given) ?
S2 tox: 22µM*; ATXN2 expr inh: -18%; HepG2 tox: -69%; TGFb SMAD3 inh: 2.8µM*; HT1080-NT tox: 9.2µM*; HT1080 IDH1KD tx: inconclusive

How did CC(Oc1ccc2c(c1)c1ccnc3c4ccccc4c(=O)n2c13)C(=O)NCCN1CCOCC1 (stereo not given) do in these assays?
S2 tox: inactive; ATXN2 expr inh: -2%; HepG2 tox: 11µM*; TGFb SMAD3 inh: 0%; HT1080-NT tox: -9%; HT1080 IDH1KD tx: -7%

Results for N#CC1C(=O)c2ccccc2C1c1ccccc1 (stereo not given) ?
S2 tox: inconclusive; ATXN2 expr inh: inconclusive; HepG2 tox: 14µM*; TGFb SMAD3 inh: inconclusive; HT1080-NT tox: inconclusive; HT1080 IDH1KD tx: 12µM*

How did CO/N=C/C(=N\Nc1ccc(C)cc1)C(=O)c1ccc(OC)cc1 do in these assays?
S2 tox: inconclusive; ATXN2 expr inh: -25%; HepG2 tox: 16%; TGFb SMAD3 inh: -3%; HT1080-NT tox: inconclusive; HT1080 IDH1KD tx: 2.9µM*

What do the screens show for `O=C(CC1(O)C(=O)N(CCc2ccccc2)c2ccccc21)c1ccccn1` (stereo not given)?
S2 tox: inactive; ATXN2 expr inh: -7%; HepG2 tox: 0%; TGFb SMAD3 inh: 1%; HT1080-NT tox: 15%; HT1080 IDH1KD tx: 25%

Results for CCOC(=O)C1=C(COC(=O)c2ccc([N+](=O)[O-])s2)NC(=O)NC1C (stereo not given) ?
S2 tox: inconclusive; HepG2 tox: -122%; TGFb SMAD3 inh: 11µM*; HT1080-NT tox: -14%; HT1080 IDH1KD tx: -23%

How did Cc1nc2cc(NC(=O)[C@@H]3C[C@@H](Sc4ccccn4)CN3Cc3cccc(F)c3)ccc2s1 do in these assays?
S2 tox: inactive

How did COc1ccccc1/C=C/C1(C(=O)NC2CCCC2)CC(=O)N1c1ccc(F)cc1 (stereo not given) do in these assays?
ATXN2 expr inh: 18µM*; HepG2 tox: -27%; TGFb SMAD3 inh: inconclusive; HT1080-NT tox: inconclusive; HT1080 IDH1KD tx: 8.2µM*

How did COc1ccc(-c2nc(-c3ccccc3)c(-c3ccc(F)cc3)[nH]2)c(OC)c1C do in these assays?
S2 tox: inconclusive; ATXN2 expr inh: inconclusive; HepG2 tox: -16%; TGFb SMAD3 inh: inconclusive

How did O=S(=O)(CCN1CCN(C(c2ccccc2)c2ccccc2)CC1)C(F)(F)F do in these assays?
S2 tox: inactive; ATXN2 expr inh: inconclusive; HepG2 tox: -26%; TGFb SMAD3 inh: inconclusive; HT1080-NT tox: inconclusive; HT1080 IDH1KD tx: 18µM*

How did COc1cccc(CNS(=O)(=O)c2ccc3c(c2)C(C(C)C)C(=O)N3)c1 (stereo not given) do in these assays?
S2 tox: inactive; ATXN2 expr inh: -9%; HepG2 tox: -14%; TGFb SMAD3 inh: -29%

Results for COc1cccc(N2CCN(c3nc(-c4ccccc4C)cc(=O)[nH]3)CC2)c1 ?
S2 tox: inactive; ATXN2 expr inh: 0.71µM*; HepG2 tox: -18%; TGFb SMAD3 inh: inconclusive; HT1080-NT tox: inconclusive; HT1080 IDH1KD tx: inconclusive

How did COc1ccc(CN(CCC(c2ccc3c(c2)OCO3)c2ccccc2OC)C(C)=O)cc1 (stereo not given) do in these assays?
HepG2 tox: -31%; TGFb SMAD3 inh: 13µM*

Results for COc1cc(OC)cc(C(=O)NCC2Cc3cccc(-c4nc(C)cnc4C)c3O2)c1 (stereo not given) ?
S2 tox: inactive

Results for Cc1c(C2=CCN(S(=O)(=O)c3ccc(Cl)cc3)CC2)c2ccccc2n1CC(=O)N1CCCC1 ?
S2 tox: inactive; ATXN2 expr inh: -9%; HepG2 tox: -3%; TGFb SMAD3 inh: -5%

What do the screens show for `COc1cccc(CNc2nc3cc(-c4ccccc4CO)sc3c(=O)n2C)c1`?
S2 tox: inconclusive; ATXN2 expr inh: -4%; HepG2 tox: -20%; TGFb SMAD3 inh: -10%; HT1080-NT tox: 29µM*; HT1080 IDH1KD tx: inconclusive
